Paper PMC7862700, “An all-to-all approach to the identification of sequence-specific readers for epigenetic DNA modifications on cytosine”

Key:
Assay in all cases: DAPPL (digital affinity profiling via proximity ligation, sequencing); 10 mM Tris-HCl pH 7.5, 50 mM NaCl, 1 mM DTT, 4% glycerol, room temperature, 30 min; GST-TFs on glutathione beads, 16-mer random dsDNA library, 0.1% formaldehyde crosslink after washing; high values mean tight binding
Conditions in all cases: protein: recombinant; tags: N-terminal GST; dsDNA, one strand shown
[1] = target: T1, ERF (Homo sapiens, UniProt P50548 1-548)
T1 sequence: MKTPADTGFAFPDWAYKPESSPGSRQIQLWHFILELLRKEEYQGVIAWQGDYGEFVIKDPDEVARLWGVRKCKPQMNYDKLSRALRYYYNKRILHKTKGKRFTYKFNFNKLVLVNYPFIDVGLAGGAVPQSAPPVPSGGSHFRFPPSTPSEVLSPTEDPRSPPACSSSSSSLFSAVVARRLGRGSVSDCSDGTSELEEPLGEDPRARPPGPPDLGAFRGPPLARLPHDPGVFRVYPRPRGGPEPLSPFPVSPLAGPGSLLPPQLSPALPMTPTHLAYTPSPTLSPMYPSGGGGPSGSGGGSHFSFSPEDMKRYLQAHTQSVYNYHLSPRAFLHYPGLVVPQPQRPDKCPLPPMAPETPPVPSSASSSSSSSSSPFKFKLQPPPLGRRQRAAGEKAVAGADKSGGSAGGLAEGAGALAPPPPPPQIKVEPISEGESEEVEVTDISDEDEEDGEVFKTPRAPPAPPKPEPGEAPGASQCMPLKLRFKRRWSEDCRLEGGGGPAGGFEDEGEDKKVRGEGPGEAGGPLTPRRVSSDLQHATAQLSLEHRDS
Outline: (§1)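 In yeast, human transcription factors were expressed with a GST fusion, then pulled down on glutathione beads and given DNA barcodes. Pooled with a tag-only sample, they were exposed to 200 nmole of a 16-mer random double-stranded DNA library (Tris/NaCl/DTT/glycerol buffer, room temperature, 30 min), washed, crosslinked with 0.1% formaldehyde, proximity-ligated using BsaI/T4 ligase for 1 h at 37 °C, PCR-amplified and read on an Illumina NextSeq500. Each hexamer's frequency of reads for a factor, divided by the matching frequency for the tag-only sample, gives the binding signal.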

[2] = target: T2, ETV3L (Homo sapiens, UniProt Q6ZN32 1-361)
T2 sequence: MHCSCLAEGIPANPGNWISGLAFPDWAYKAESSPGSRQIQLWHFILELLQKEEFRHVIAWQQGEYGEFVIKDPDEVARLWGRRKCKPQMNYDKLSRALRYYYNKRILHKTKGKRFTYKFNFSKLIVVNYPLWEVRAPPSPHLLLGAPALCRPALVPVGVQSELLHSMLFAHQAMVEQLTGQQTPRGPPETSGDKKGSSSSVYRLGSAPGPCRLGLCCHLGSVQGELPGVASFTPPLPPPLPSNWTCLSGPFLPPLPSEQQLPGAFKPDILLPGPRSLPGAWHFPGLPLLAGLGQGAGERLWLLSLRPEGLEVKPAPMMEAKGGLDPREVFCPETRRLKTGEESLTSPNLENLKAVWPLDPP
Outline: as §1

[3] = target: T3, ETS2 (Homo sapiens, UniProt P15036 1-469)
T3 sequence: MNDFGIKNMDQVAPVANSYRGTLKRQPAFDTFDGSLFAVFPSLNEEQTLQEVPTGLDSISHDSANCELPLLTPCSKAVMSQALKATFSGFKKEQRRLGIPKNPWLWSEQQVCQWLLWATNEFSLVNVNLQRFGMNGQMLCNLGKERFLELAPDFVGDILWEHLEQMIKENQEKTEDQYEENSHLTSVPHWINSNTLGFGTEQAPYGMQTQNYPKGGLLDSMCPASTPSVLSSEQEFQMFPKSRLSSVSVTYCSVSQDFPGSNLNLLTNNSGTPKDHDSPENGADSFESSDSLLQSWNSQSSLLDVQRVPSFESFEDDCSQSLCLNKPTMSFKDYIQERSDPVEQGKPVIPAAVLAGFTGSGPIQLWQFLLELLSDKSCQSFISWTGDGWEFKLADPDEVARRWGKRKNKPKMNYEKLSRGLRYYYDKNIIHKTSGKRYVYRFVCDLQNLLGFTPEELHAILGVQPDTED
Outline: as §1

[4] = target: T4, SPDEF (Homo sapiens, UniProt O95238 1-335)
T4 sequence: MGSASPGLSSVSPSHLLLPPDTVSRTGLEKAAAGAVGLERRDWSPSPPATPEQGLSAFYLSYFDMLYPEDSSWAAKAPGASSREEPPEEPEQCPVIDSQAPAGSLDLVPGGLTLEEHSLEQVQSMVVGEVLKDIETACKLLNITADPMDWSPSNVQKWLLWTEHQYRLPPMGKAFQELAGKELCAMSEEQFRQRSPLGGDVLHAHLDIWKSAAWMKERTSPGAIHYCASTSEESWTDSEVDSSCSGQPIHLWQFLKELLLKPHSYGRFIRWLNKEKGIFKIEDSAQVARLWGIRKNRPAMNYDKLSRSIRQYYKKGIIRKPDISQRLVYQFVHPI
Outline: as §1

[5] = target: T5, ETV7 (Homo sapiens, UniProt Q9Y603 1-341)
T5 sequence: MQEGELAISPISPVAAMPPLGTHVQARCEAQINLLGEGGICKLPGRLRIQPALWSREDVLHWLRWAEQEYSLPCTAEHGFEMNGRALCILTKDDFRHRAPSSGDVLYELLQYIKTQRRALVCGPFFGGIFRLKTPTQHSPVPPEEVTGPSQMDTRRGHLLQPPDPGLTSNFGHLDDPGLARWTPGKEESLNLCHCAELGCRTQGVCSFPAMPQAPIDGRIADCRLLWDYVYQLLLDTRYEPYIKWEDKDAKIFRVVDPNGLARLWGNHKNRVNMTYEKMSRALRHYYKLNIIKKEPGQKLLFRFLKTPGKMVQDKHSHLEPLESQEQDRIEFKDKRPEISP
Outline: as §1

[6] = target: T6, ELF5 (Homo sapiens, UniProt Q9UKW6-2 1-255)
T6 sequence: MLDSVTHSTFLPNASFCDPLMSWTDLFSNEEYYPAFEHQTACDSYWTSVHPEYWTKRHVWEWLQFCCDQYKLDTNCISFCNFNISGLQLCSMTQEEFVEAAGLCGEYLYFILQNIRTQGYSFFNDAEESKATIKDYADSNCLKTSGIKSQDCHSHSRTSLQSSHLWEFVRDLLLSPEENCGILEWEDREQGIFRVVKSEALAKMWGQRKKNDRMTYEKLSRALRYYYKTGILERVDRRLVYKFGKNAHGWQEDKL
Outline: as §1

[7] = target: T7, ETV3 (Homo sapiens, UniProt P41162-2 1-143)
T7 sequence: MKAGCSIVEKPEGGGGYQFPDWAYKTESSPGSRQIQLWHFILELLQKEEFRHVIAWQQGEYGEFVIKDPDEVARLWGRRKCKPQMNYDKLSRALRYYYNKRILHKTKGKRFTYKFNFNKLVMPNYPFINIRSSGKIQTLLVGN
Outline: as §1

[8] = target: ETV6 (Homo sapiens, UniProt P41212 1-452)
ETV6, sequence (P41212 whole entry): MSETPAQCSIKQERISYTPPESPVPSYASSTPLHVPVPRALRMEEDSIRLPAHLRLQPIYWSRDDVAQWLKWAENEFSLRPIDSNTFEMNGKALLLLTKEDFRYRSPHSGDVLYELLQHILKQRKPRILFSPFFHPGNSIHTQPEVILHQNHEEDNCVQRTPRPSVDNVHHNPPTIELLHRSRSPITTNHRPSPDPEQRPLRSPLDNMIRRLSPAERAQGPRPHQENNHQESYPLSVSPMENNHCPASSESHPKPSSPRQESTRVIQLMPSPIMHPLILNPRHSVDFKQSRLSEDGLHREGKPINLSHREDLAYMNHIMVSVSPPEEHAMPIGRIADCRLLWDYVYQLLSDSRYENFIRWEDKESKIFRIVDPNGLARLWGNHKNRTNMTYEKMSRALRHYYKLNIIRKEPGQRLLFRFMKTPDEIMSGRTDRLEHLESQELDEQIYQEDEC
Outline: as §1

Row | Sequence | binding signal [1] | binding signal [2] | binding signal [3] | binding signal [4] | binding signal [5] | binding signal [6] | binding signal [7] | binding signal [8]
1 | ACCTTC | 1.92 fold enrichment (6-mer frequency, TF over GST control) | 1.75 fold enrichment (6-mer frequency, TF over GST control) | 1.89 fold enrichment (6-mer frequency, TF over GST control) | 2.02 fold enrichment (6-mer frequency, TF over GST control) | 1.79 fold enrichment (6-mer frequency, TF over GST control) | 2.19 fold enrichment (6-mer frequency, TF over GST control) | 1.8 fold enrichment (6-mer frequency, TF over GST control) | 1.96 fold enrichment (6-mer frequency, TF over GST control)
2 | CCTGCC | 1.3 fold enrichment (6-mer frequency, TF over GST control) | 1.24 fold enrichment (6-mer frequency, TF over GST control) | 1.23 fold enrichment (6-mer frequency, TF over GST control) | 1.31 fold enrichment (6-mer frequency, TF over GST control) | 1.33 fold enrichment (6-mer frequency, TF over GST control) | 1.35 fold enrichment (6-mer frequency, TF over GST control) | 1.28 fold enrichment (6-mer frequency, TF over GST control) | 1.36 fold enrichment (6-mer frequency, TF over GST control)
3 | ATACGT | 1.11 fold enrichment (6-mer frequency, TF over GST control) | 1.18 fold enrichment (6-mer frequency, TF over GST control) | 1.19 fold enrichment (6-mer frequency, TF over GST control) | 1.23 fold enrichment (6-mer frequency, TF over GST control) | 1.1 fold enrichment (6-mer frequency, TF over GST control) | 1.14 fold enrichment (6-mer frequency, TF over GST control) | 1.14 fold enrichment (6-mer frequency, TF over GST control) | 1.14 fold enrichment (6-mer frequency, TF over GST control)
4 | CCCTGC | 1.18 fold enrichment (6-mer frequency, TF over GST control) | 1.18 fold enrichment (6-mer frequency, TF over GST control) | 1.12 fold enrichment (6-mer frequency, TF over GST control) | 1.11 fold enrichment (6-mer frequency, TF over GST control) | 1.22 fold enrichment (6-mer frequency, TF over GST control) | 1.2 fold enrichment (6-mer frequency, TF over GST control) | 1.22 fold enrichment (6-mer frequency, TF over GST control) | 1.2 fold enrichment (6-mer frequency, TF over GST control)
5 | GCTGAA | 1.16 fold enrichment (6-mer frequency, TF over GST control) | 1.13 fold enrichment (6-mer frequency, TF over GST control) | 1.16 fold enrichment (6-mer frequency, TF over GST control) | 1.17 fold enrichment (6-mer frequency, TF over GST control) | 1.08 fold enrichment (6-mer frequency, TF over GST control) | 1 fold enrichment (6-mer frequency, TF over GST control) | 1.1 fold enrichment (6-mer frequency, TF over GST control) | 1.09 fold enrichment (6-mer frequency, TF over GST control)
6 | GACATC | 1.22 fold enrichment (6-mer frequency, TF over GST control) | 1.27 fold enrichment (6-mer frequency, TF over GST control) | 1.31 fold enrichment (6-mer frequency, TF over GST control) | 1.57 fold enrichment (6-mer frequency, TF over GST control) | 1.31 fold enrichment (6-mer frequency, TF over GST control) | 1.35 fold enrichment (6-mer frequency, TF over GST control) | 1.33 fold enrichment (6-mer frequency, TF over GST control) | 1.33 fold enrichment (6-mer frequency, TF over GST control)
